Screening results: PubChem BioAssay, National Center for Advancing Translational Sciences (NCATS)
Hits are enriched below; roughly 14% of the tested compounds scored in any of these assays.
Pf growth 48h = P. falciparum growth inhibition at 48 hours (one generation); P. falciparum luciferase growth in erythrocytes, 48 h; Potency, µM (titrated, usually from 28.7 µM), actives largely listed as inhibitors; 310,000 tested, 5.9% active; AID 504832
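Compounds are pin-transferred into medium, infected erythrocytes (2% hematocrit, 0.1% parasitemia final) are added, and plates sit one parasite generation at 37 C in 5% CO2. Detection reagent is then added and luminescence measured.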
HCV inhibitor = HCV inhibition | Potency, µM (titrated, usually from 41.8 µM), actives largely listed as inhibitors | 340,000 tested, 3.4% active | Huh7.5.1 HCVcc-Cre infection, luciferase reporter, 44 h
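Cells seeded at 1,000/well and cultured 4 h, then compounds added followed by HCVcc-Cre virus (~0.5 moi). After 44 h further culture, luciferase substrate was added, plates held 15 min at room temperature, and luminescence read for 15 sec.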
HCMV inh = human cytomegalovirus inhibition. HFF cells, HCMV-luciferase reporter, 72 h; hits give low values. activity change, negative = inhibition, % at 57.5 µM. AID 1259415. 410,000 tested, 4.5% active; in the data active means activity change below about -60%; inconclusive means no clear call, values can overlap the other calls; inactive means above about -39%
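Steps: HFFs plated, 16 h 37C; compounds added; HCMV-luciferase added to MOI 1 PFU/cell; 72 h 37C; OneGlo reagent, 5 min room temperature; luminescence read, normalized to controls.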
LASV entry inh = blocks Lassa virus binding to or entry into cells; Lassa virus pseudotype entry inhibition, cell reporter; Potency, µM (highest dose often 37.9 µM), hits mostly inhibitors; 300,000 tested, 1.2% active; AID 540256; calls by dose curve; tested in HEK293 cells; further: nearly all actives have a fitted effect of over 50% in size
Pf growth 96h = inhibits malaria parasite growth, 96 h. P. falciparum luciferase reporter growth, 96 h. Potency, µM (doses to about 28.7 µM), usual class: inhibitors. 320,000 tested, 6.9% active. AID 504834
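Infected RBCs, 2% Hct / 0.05% parasitemia final; luciferase-reporter P. falciparum; cpd 96 h, 37 C, 5% CO2; luciferase detection reagent; luminescence.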
Marburg entry inh = inhibitors of Marburg virus binding or cell entry; Potency, µM (series often up to 37.8 µM), actives largely listed as inhibitors; 300,000 tested, 1.8% active; Marburg virus pseudotyped entry inhibition, cell reporter; AID 540276; calls by dose curve; tested in HEK293 cells
A number is an active result; n = inactive; u = inconclusive; x = no result given. Unless noted, the call rests on the fitted dose curve; in most records, active means well fitted inhibition curve with a large enough effect; inconclusive means small, poorly fitted or top-dose-only effect, or another doubt; inactive means no such curve, though single readings can be large or run the other way.

SMILES | Pf growth 48h | HCV inhibitor | HCMV inh | LASV entry inh | Pf growth 96h | Marburg entry inh
Cc1ccc(N(CC(O)Cn2c3ccccc3c3ccccc32)S(C)(=O)=O)c(C)c1 (stereo not drawn) | 4.7µM | n | -101 | n | x | 16µM
CCc1cc2c(=O)c(Oc3ccccc3F)c(C)oc2c(CN(C)C)c1O | 8.3µM | n | n | n | n | n
O=C(CN1CCSC1=O)N1CCN(S(=O)(=O)c2ccc(Cl)cc2)CC1 | n | n | -60 | n | u | n
Cc1cc(C)c2c(n1)SCCN2C(=O)Nc1ccc(C(=O)Nc2ccc(C(C)C)cc2)cc1 | x | x | n | u | x | x
CCOc1ccccc1Nc1nc(-c2sc(NC(=O)c3ccccc3)nc2C)cs1 | 7.4µM | x | x | x | u | n
Cc1cccc(C)c1NC(=O)Cn1c(=O)n(CCC(=O)NCc2ccc3c(c2)OCO3)c(=O)c2sccc21 | x | x | n | n | x | n
COc1ccc(C2c3c(nc[nH]c3=O)Oc3nc[nH]c(=O)c32)cc1 | n | x | x | x | n | x
Cc1ccc(CNC(=O)c2ccc(N3CCC4(CC3)CC(c3cccc(Br)c3)=NO4)c(NC(=O)c3ccccc3)c2)cc1 | 9.3µM | u | n | x | u | x
O=C(CSc1nc(-c2ccccc2)nc2c1CCCC2)c1ccc(F)cc1 | x | x | n | n | x | n
Cc1ccc(CNC(=O)Cc2ccc(NC(=O)N3CCSc4ncccc43)cc2)cc1 | x | x | n | n | x | x
COc1ccc(N(Cc2ccccc2)C(=O)c2nc(S(C)(=O)=O)ncc2Cl)cc1 | x | x | -101 | u | x | n
COc1cccc(/C=C2\SC(=S)N(CCCC(=O)N3CCCC3)C2=O)c1 | 13µM | u | -112 | n | 4.1µM | u
CCOc1ccccc1NC(=O)c1ccc2[nH]c(C)c(C)c2c1 | 15µM | u | n | u | u | u
Cc1nn(Cc2ccccc2)c(C)c1C(=O)OCC(=O)c1cc(C)n(C2CC2)c1C | 15µM | u | u | 15µM | x | n
CCc1ccccc1NS(=O)(=O)c1ccc(-c2coc(C)n2)cc1 | x | x | n | u | x | x
CCc1nc2c(OCc3ccc(Cl)cc3Cl)cccn2c1N(C)C(C)=O | x | x | n | x | x | x
CCC(CO)Oc1cc(NCc2ccccc2OC)c2ncn(C(C)C)c2c1 (stereo not drawn) | x | n | n | x | x | x
Cc1ccc(O)c(NC(=O)CCS(=O)(=O)c2nc(-c3cccs3)cc(C(F)(F)F)n2)c1 | x | x | -100 | u | x | n
CCCCN1C(=O)C(O)=C(C(C)=O)C1c1ccccc1[N+](=O)[O-] (stereo not drawn) | n | n | n | x | n | x
CCOc1ccc(-n2c(SCC(=O)Nc3ccc(OC)cc3)nc3c(c2=O)SCC3)cc1 | n | n | u | n | n | n
O=C(NCCCn1ccnc1)c1ccc2ccccc2c1 | n | n | n | x | 11.7µM | x
CCc1nc2ccc(C(=O)Nc3cccc(OCC(=O)N(C)C)c3)cn2c1N(C)Cc1ccc(OC)cc1 | x | x | n | x | x | x
COc1cc(/C=C/C(=O)c2ccc(F)cc2)cc(OC)c1OC | u | u | -112.1 | u | n | u
O=c1[nH]c(N/N=C/c2cc3c(cc2[N+](=O)[O-])OCO3)nc2ccccc12 | n | n | n | x | u | x
Oc1c(/C=N/Nc2cccc3cccnc23)ccc2ccccc12 | 5.9µM | n | n | n | n | n
SMILES | Pf growth 48h | HCV inhibitor | HCMV inh | LASV entry inh | Pf growth 96h | Marburg entry inh
COc1ccc(C)cc1NC(=O)Cn1c(=O)ccc2cc(S(=O)(=O)N3CCC(C)CC3)ccc21 | x | x | -114.1 | n | x | x
CCOc1cc(NC(=S)Nc2ccccc2)c(OCC)cc1NC(=O)c1ccc(OC)cc1 | 12µM | u | -66 | u | u | u
CC1CCCN(c2ccc3nc4ccccc4c(=O)n3n2)C1 (stereo not drawn) | n | n | n | x | u | u
O=C(CSCCO)Nc1ccc(C23CC4CC(CC(C4)C2)C3)cc1 | n | n | n | u | n | n
COc1ccc(-c2cc3nc(C4CCN(C(=O)OC(C)(C)C)CC4)c(C(=O)Nc4cc(Cl)cc(Cl)c4)cn3n2)cc1 | x | x | n | n | x | n
Cc1cc(=O)n2[nH]c(-c3ccc(C(C)(C)C)cc3)cc2n1 | 2.9µM | 10µM | -63 | u | 4.7µM | u
COC(=O)c1ccc(CSc2nc3c(c(=O)n2-c2ccc(Br)cc2)SCC3)o1 | x | n | n | n | 9.3µM | n
CCOc1ccccc1NC(=O)C1Cc2ccccc2CN1S(C)(=O)=O (stereo not drawn) | u | n | n | n | 12µM | n
Clc1cccc(-c2cccc3nccn23)c1 | x | x | n | x | x | x
Cc1cccc(C)c1Nc1sc(C(=O)c2ccccc2)c(N)c1S(=O)(=O)c1ccccc1 | x | x | -62 | u | x | x
COc1ccc(S(=O)(=O)N2CCOCC2)cc1NC(=O)CSc1ccc(F)cc1 | n | u | n | x | u | x
CCN1C(=NCc2cc(OC)c(OC)c(OC)c2)N[C@@H](c2cccc(C(F)(F)F)c2)C(C(=O)OC)=C1C | u | u | n | x | 2.6µM | x
CCn1c(C)cc(C(=O)COC(=O)c2ccccc2[N+](=O)[O-])c1C | x | n | x | 0.32µM | x | u
CCOC(=O)C1CCN(Cc2ccc(O)c3ncccc23)CC1 | 10µM | 10µM | u | n | n | u
c1ccc(SC23CCCCN(CCC2)C32OCCO2)cc1 (stereo not drawn) | x | x | n | x | x | x
